# ± gives the standard deviation.
# Test system: RAW-Dual (murine macrophage reporter line)
# Experiment: NF-kB reporter (SEAP) activity fold change vs agonist alone; higher = enhanced NF-kB activity
# Conditions: modulator concentration 10 µM; agonist: CpG ODN 1826 0.5 ug/mL
# Procedure, shortened: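 RAW-Dual murine macrophage reporter cells were seeded at 50 000 per well in 384-well plates and pre-incubated 1 hour at 37 °C with compound pin-transferred to 10 μM final. After 1 hour, a PRR agonist was added and cells incubated overnight. Supernatant NF-κB (SEAP, QUANTI-Blue, 620 nm absorbance) and IRF (Lucia luciferase, QUANTI-Luc, luminescence) signals were divided by the mean agonist-only control on the same plate to give fold change. Two replicate plates were averaged, with errors by propagation.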
row,SMILES,NF-kB reporter
1,Cc1ccccc1CC(CC(=O)O)C(=O)O (stereo not drawn),1.1 ± 0.089
2,COc1ccc(Cn2cc3c(-c4ccc(F)cc4)nnc-3c3cc(OC)c(OC)cc32)cc1,0.318 ± 0.026
3,CC(C)c1ccc(N(CC(=O)NCCSCc2ccc(Cl)cc2)S(C)(=O)=O)cc1,0.597 ± 0.058
4,Nc1ccc(C=Cc2ccccc2)cc1,0.964 ± 0.097
5,COc1nn(C)cc1C(=O)Nc1ccc(C(=O)NCCN2CCOCC2)cc1,1.02 ± 0.052
6,CC12CCC(=O)C=C1C=CC1C2CCC2(C)C1CCC21CCC(=O)O1 (stereo not drawn),0.781 ± 0.19
7,CC(=O)Nc1cc2nc3ccccc3nc2cc1NC(C)=O,0.964 ± 0.11
8,C[C@H](Nc1ncnc2[nH]cnc12)c1cc2cccc(Cl)c2c(=O)n1-c1ccccc1,0.557 ± 0.042
9,COc1ccc(C(=O)Nc2cc(C)nc3c(C)cc(C)cc23)cc1OC,0.763 ± 0.18
10,CS(=O)(=O)N(CC(=O)NCCSCc1cccc(Cl)c1)c1cccc(Cl)c1,0.978 ± 0.16
11,O=C(O)CCCCC1SCC2NC(=O)NC21 (stereo not drawn),0.935 ± 0.067
12,COc1ccc(NC(=O)CN(c2ccc(C)c(C)c2)S(C)(=O)=O)cc1,0.831 ± 0.068
13,O=C(CCCN1CCC(O)(c2ccc(Cl)cc2)CC1)c1ccc(F)cc1,0.827 ± 0.13
14,Cn1nc(CNS(=O)(=O)c2cccc(C(F)(F)F)c2)c2c1CCOC2,1.13 ± 0.34
15,CC1CCN(C2CC(=O)N(c3ccc(S(=O)(=O)N4CCOCC4)cc3)C2=O)CC1 (stereo not drawn),0.986 ± 0.082
16,COc1ccc2cc1Oc1ccc(cc1)C[C@H]1c3c(cc4c(c3Oc3cc5c(cc3OC)CCN(C)[C@@H]5C2)OCO4)CCN1C,0.195 ± 0.011
17,COc1ccc(C(=O)ON=C(N)c2ccc(OC)c(OC)c2)cc1OC,0.825 ± 0.096
18,Cc1ccc(S(=O)(=O)NC(=O)NN2CC3CCCC3C2)cc1 (stereo not drawn),1.22 ± 0.17
19,CCc1cnn2c(NCc3ccc[n+]([O-])c3)cc(N3CCCC[C@H]3CCO)nc12,0.338 ± 0.018

# Same assay, conditions: modulator concentration 10 µM; agonist: LPS 0.1 ug/mL
row,SMILES,NF-kB reporter
1,O=C(CCn1c(=O)oc2ccccc21)Nc1ccccc1,1.22 ± 0.19
2,O=C(Nc1ccncc1)c1ccc(OCC2CCOCC2)nc1,1.39 ± 0.12
3,CNCC[C@@H](Oc1ccccc1C)c1ccccc1.Cl,0.996 ± 0.05
4,Brc1ccc2ncnc(Nc3ccccc3)c2c1,1.25 ± 0.097
5,O=C(NC12CC3CC(CC(C3)C1)C2)N1CCOCC1,1.02 ± 0.084
6,Cc1cc(NC2CCCC2)nc2ccccc12,1.48 ± 0.12
7,O=C(CCC(=O)OCC(=O)c1cccs1)Nc1ccc(Oc2ccccc2)cc1,0.842 ± 0.054
8,COC(=O)C1C(=O)C(=CNCc2ccccc2)C(=O)CC1(C)C (stereo not drawn),0.99 ± 0.072
9,Cc1cnc(NC(=O)C2=C(O)c3ccccc3S(=O)(=O)N2C)s1,1.06 ± 0.41
10,NNC(=O)CN1C(=O)C2CC=C(Cl)CC2C1=O (stereo not drawn),0.976 ± 0.085
11,O=C(COc1ccc2ccccc2c1)Nc1cnoc1,1.14 ± 0.081
12,Br.Fc1ccc(-c2csc(Nc3ccc4c(c3)OCO4)n2)cc1,0.946 ± 0.066
13,Cc1occc1C(=O)Nc1ccc([N+](=O)[O-])cc1Cl,0.851 ± 0.066
14,Cn1cnc2cc(NCc3ccc(Br)cc3)ccc21,0.762 ± 0.076
15,C[C@H](NC(=O)C(=O)Nc1ccccc1C(C)(C)C)C(=O)N[C@@H](CC(=O)O)C(=O)COc1c(F)c(F)cc(F)c1F,0.434 ± 0.023
16,O=C(NCCc1csc(-c2ccc(F)cc2)n1)c1ccc(Br)cc1,1.18 ± 0.089
17,CCN(CC)Cc1cc(Nc2ccnc3cc(Cl)ccc23)ccc1O.Cl.Cl.O.O,0.671 ± 0.054
18,CC1(C)CCC2(C(=O)O)CCC3(C)C(=CCC4C5(C)CCC(O)C(C)(C)C5CCC43C)C2C1 (stereo not drawn),1.12 ± 0.088
19,NNC(=O)c1ccncc1,1.33 ± 0.21
20,O=C(Nc1ccccn1)NC1CCS(=O)(=O)C1 (stereo not drawn),0.918 ± 0.22

row,SMILES,NF-kB reporter
1,Cc1ccccc1CC(CC(=O)O)C(=O)O (stereo not drawn),0.979 ± 0.12
2,COc1ccc(Cn2cc3c(-c4ccc(F)cc4)nnc-3c3cc(OC)c(OC)cc32)cc1,1.17 ± 0.13
3,CC(C)c1ccc(N(CC(=O)NCCSCc2ccc(Cl)cc2)S(C)(=O)=O)cc1,0.909 ± 0.076
4,Nc1ccc(C=Cc2ccccc2)cc1,0.776 ± 0.038
5,COc1nn(C)cc1C(=O)Nc1ccc(C(=O)NCCN2CCOCC2)cc1,1.03 ± 0.083
6,CC12CCC(=O)C=C1C=CC1C2CCC2(C)C1CCC21CCC(=O)O1 (stereo not drawn),0.958 ± 0.084
7,CC(=O)Nc1cc2nc3ccccc3nc2cc1NC(C)=O,1.05 ± 0.11
8,C[C@H](Nc1ncnc2[nH]cnc12)c1cc2cccc(Cl)c2c(=O)n1-c1ccccc1,0.808 ± 0.054
9,COc1ccc(C(=O)Nc2cc(C)nc3c(C)cc(C)cc23)cc1OC,0.948 ± 0.054
10,CS(=O)(=O)N(CC(=O)NCCSCc1cccc(Cl)c1)c1cccc(Cl)c1,0.986 ± 0.079
11,O=C(O)CCCCC1SCC2NC(=O)NC21 (stereo not drawn),1.13 ± 0.078
12,COc1ccc(NC(=O)CN(c2ccc(C)c(C)c2)S(C)(=O)=O)cc1,1.02 ± 0.061
13,O=C(CCCN1CCC(O)(c2ccc(Cl)cc2)CC1)c1ccc(F)cc1,0.893 ± 0.074
14,Cn1nc(CNS(=O)(=O)c2cccc(C(F)(F)F)c2)c2c1CCOC2,1.08 ± 0.061
15,CC1CCN(C2CC(=O)N(c3ccc(S(=O)(=O)N4CCOCC4)cc3)C2=O)CC1 (stereo not drawn),1.02 ± 0.065
16,COc1ccc2cc1Oc1ccc(cc1)C[C@H]1c3c(cc4c(c3Oc3cc5c(cc3OC)CCN(C)[C@@H]5C2)OCO4)CCN1C,1.09 ± 0.091
17,COc1ccc(C(=O)ON=C(N)c2ccc(OC)c(OC)c2)cc1OC,0.878 ± 0.09
18,Cc1ccc(S(=O)(=O)NC(=O)NN2CC3CCCC3C2)cc1 (stereo not drawn),1.17 ± 0.48
19,CCc1cnn2c(NCc3ccc[n+]([O-])c3)cc(N3CCCC[C@H]3CCO)nc12,0.0505 ± 0.0045

# From the supplement of paper PMC10646978
